About 83,000 compounds went through this panel and 20% of them were active in at least one assay; those are over-represented in the sample as a whole.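 The test compound was applied at a single concentration to cells in 96-well plates for 48 hours, and percent growth was recorded.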 Activity calls are given as the source filed them. The calls were made as follows: active = growth percent below 10; inactive = the rest.
Tests used:
Test in all cases: NCI-60 one-dose screen, 48 h (100 = growth as untreated, 0 = no growth, -100 = all killed)
Conditions in all cases: 10 µM unless noted
SK-MEL-2 melanoma = system: SK-MEL-2 melanoma
EKVX NSCLC = system: EKVX NSCLC
SN12C renal = system: SN12C renal
UO-31 renal = system: UO-31 renal
TK-10 renal = system: TK-10 renal
ACHN renal = system: ACHN renal
CAKI-1 renal = system: CAKI-1 renal
A498 renal = system: A498 renal
CCRF-CEM leukemia = system: CCRF-CEM leukemia
MOLT-4 leukemia = system: MOLT-4 leukemia
SR leukemia = system: SR leukemia
RPMI-8226 leukemia = system: RPMI-8226 leukemia
OVCAR-8 ovarian = system: OVCAR-8 ovarian
OVCAR-5 ovarian = system: OVCAR-5 ovarian
OVCAR-4 ovarian = system: OVCAR-4 ovarian
SK-OV-3 ovarian = system: SK-OV-3 ovarian
IGROV1 ovarian = system: IGROV1 ovarian
OVCAR-3 ovarian = system: OVCAR-3 ovarian
HS 578T breast = system: HS 578T breast
NCI/ADR-RES ovarian = system: NCI/ADR-RES ovarian

Measured: growth

Nc1nc(-c2ccccc2)c(N=Nc2ccc(Cl)cc2[N+](=O)[O-])s1
inactive: SK-MEL-2 melanoma 90.4% | EKVX NSCLC 76.8% | SN12C renal 96% | UO-31 renal 65.2% | TK-10 renal 169% | ACHN renal 101% | CAKI-1 renal 82.5% | A498 renal 92% | CCRF-CEM leukemia 101% | MOLT-4 leukemia 100% | SR leukemia 99.7% | RPMI-8226 leukemia 94.2% | OVCAR-8 ovarian 91.3% | OVCAR-5 ovarian 101% | OVCAR-4 ovarian 97.2% | SK-OV-3 ovarian 96.5% | IGROV1 ovarian 80.5% | OVCAR-3 ovarian 108% | HS 578T breast 79.6% | NCI/ADR-RES ovarian 101%

COc1ccc(/C=C/c2nc3ccccc3n3c(-c4ccc(Cl)cc4)nnc23)cc1
inactive: SK-MEL-2 melanoma 99.8% | EKVX NSCLC 88.7% | SN12C renal 91.7% | UO-31 renal 66.4% | TK-10 renal 106% | ACHN renal 93.5% | CAKI-1 renal 72.2% | A498 renal 85.3% | CCRF-CEM leukemia 78.1% | MOLT-4 leukemia 72.6% | SR leukemia 60.1% | RPMI-8226 leukemia 81.4% | OVCAR-8 ovarian 92.7% | OVCAR-5 ovarian 102% | OVCAR-4 ovarian 81% | SK-OV-3 ovarian 98.4% | IGROV1 ovarian 66.8% | OVCAR-3 ovarian 99% | HS 578T breast 96.2% | NCI/ADR-RES ovarian 94.4%

CCCCNC(=S)Nc1ccc(OCc2nc3ccccc3[nH]2)cc1
inactive: SK-MEL-2 melanoma 69.1% | EKVX NSCLC 62.3% | SN12C renal 64.5% | UO-31 renal 41.1% | TK-10 renal 98.8% | ACHN renal 45.5% | CAKI-1 renal 40% | A498 renal 96.5% | CCRF-CEM leukemia 34.2% | MOLT-4 leukemia 35.2% | SR leukemia 53.7% | RPMI-8226 leukemia 58.8% | OVCAR-8 ovarian 59.3% | OVCAR-5 ovarian 86% | OVCAR-4 ovarian 57.2% | SK-OV-3 ovarian 113% | IGROV1 ovarian 78.6% | OVCAR-3 ovarian 60.3% | HS 578T breast 92.3% | NCI/ADR-RES ovarian 65.9%

CCCCc1c(Nn2cnnn2)no[n+]1[O-]
inactive: SK-MEL-2 melanoma 80.1% | EKVX NSCLC 54.2% | SN12C renal 42.4% | UO-31 renal 28.4% | TK-10 renal 96.5% | ACHN renal 54.9% | CAKI-1 renal 39.5% | A498 renal 79.2% | CCRF-CEM leukemia 31.6% | MOLT-4 leukemia 23% | SR leukemia 36.9% | RPMI-8226 leukemia 45.8% | OVCAR-8 ovarian 42.1% | OVCAR-5 ovarian 83.2% | OVCAR-4 ovarian 55% | SK-OV-3 ovarian 88.8% | IGROV1 ovarian 35.8% | OVCAR-3 ovarian 51.4% | HS 578T breast 58.6% | NCI/ADR-RES ovarian 58.2%

COc1cc(-c2nc3cc(Cl)c(Cl)cc3[nH]2)ccc1OCc1nnc(-c2cccs2)o1
inactive: SK-MEL-2 melanoma 65.7% | EKVX NSCLC 91.3% | SN12C renal 33.7% | UO-31 renal 62.5% | TK-10 renal 125% | ACHN renal 36% | CAKI-1 renal 67.7% | A498 renal 121% | CCRF-CEM leukemia 91.8% | MOLT-4 leukemia 62.8% | SR leukemia 31.1% | RPMI-8226 leukemia 59.2% | OVCAR-8 ovarian 38% | OVCAR-5 ovarian 83.3% | OVCAR-4 ovarian 40.8% | SK-OV-3 ovarian 47.8% | IGROV1 ovarian 59.4% | OVCAR-3 ovarian 91.2% | HS 578T breast 63.9% | NCI/ADR-RES ovarian 39.5%

COc1cc2c(c(OC)c1OC)C(=O)CC(c1cccc(NC(=O)[C@@H](N)CC(C)C)c1)O2 (stereo not given in full)
inactive: SK-MEL-2 melanoma 99.3% | EKVX NSCLC 99.1% | SN12C renal 84.4% | UO-31 renal 78% | TK-10 renal 115% | ACHN renal 103% | CAKI-1 renal 80.6% | A498 renal 89.3% | CCRF-CEM leukemia 97.6% | MOLT-4 leukemia 96.1% | SR leukemia 66.9% | RPMI-8226 leukemia 108% | OVCAR-8 ovarian 94.9% | OVCAR-5 ovarian 112% | OVCAR-4 ovarian 102% | SK-OV-3 ovarian 109% | IGROV1 ovarian 107% | OVCAR-3 ovarian 97.9% | HS 578T breast 88.4% | NCI/ADR-RES ovarian 99.8%

COc1ccc(C2=NN(C(C)=O)C(c3ccc(OCc4ccc(Cl)cc4)c(OC)c3)C2)cc1OC (stereo not given)
inactive: SK-MEL-2 melanoma 44.1% | EKVX NSCLC 46.3% | SN12C renal 43.2% | UO-31 renal 22.4% | TK-10 renal 44.1% | ACHN renal 42.9% | CAKI-1 renal 47.2% | A498 renal 64.9% | CCRF-CEM leukemia 50.1% | MOLT-4 leukemia 20.5% | SR leukemia 52.4% | RPMI-8226 leukemia 37% | OVCAR-8 ovarian 43.5% | OVCAR-5 ovarian 79.8% | OVCAR-4 ovarian 29.4% | SK-OV-3 ovarian 84.9% | IGROV1 ovarian 49% | OVCAR-3 ovarian 41.4% | HS 578T breast 56.3% | NCI/ADR-RES ovarian 56.1%

CNS(=O)(=O)c1ccc(Nc2ccc(C(F)(F)F)cc2)c(-c2cn(C)cn2)c1
inactive: SK-MEL-2 melanoma 63.8% | EKVX NSCLC 49% | SN12C renal 41.9% | TK-10 renal 46.6% | ACHN renal 48.9% | CAKI-1 renal 60.8% | A498 renal 50.7% | CCRF-CEM leukemia 51.2% | MOLT-4 leukemia 37.1% | SR leukemia 51.6% | RPMI-8226 leukemia 35.6% | OVCAR-8 ovarian 52.6% | OVCAR-5 ovarian 68.3% | OVCAR-4 ovarian 70.1% | SK-OV-3 ovarian 86.8% | IGROV1 ovarian 35.5% | OVCAR-3 ovarian 54.7% | HS 578T breast 59.6% | NCI/ADR-RES ovarian 35%
active: UO-31 renal 9.13%

C#CCOc1cc(N(CC)CC)ccc1C(C(=O)NC(C)(C)C)N(C(=O)C1CCc2cc(F)ccc2O1)c1cc(C)cc(C)c1 (stereo not given)
active: SK-MEL-2 melanoma -14.6%
inactive: EKVX NSCLC 33.3% | SN12C renal 30.9% | UO-31 renal 23.2% | TK-10 renal 50.3% | ACHN renal 22.7% | CAKI-1 renal 27.9% | A498 renal 45.8% | CCRF-CEM leukemia 36.3% | MOLT-4 leukemia 16% | SR leukemia 20.4% | RPMI-8226 leukemia 17.6% | OVCAR-8 ovarian 34.1% | OVCAR-5 ovarian 49.7% | OVCAR-4 ovarian 36.8% | SK-OV-3 ovarian 46.7% | IGROV1 ovarian 61.9% | OVCAR-3 ovarian 30.5% | HS 578T breast 53.7% | NCI/ADR-RES ovarian 41.9%

COc1c(F)ccc(C(=O)Nc2ccc3nc(NC(=O)C4CCCN(S(=O)(=O)c5ccc(Br)c(F)c5)C4)sc3c2)c1F (stereo not given)
inactive: SK-MEL-2 melanoma 88.6% | EKVX NSCLC 88.5% | SN12C renal 87.7% | UO-31 renal 72.1% | TK-10 renal 122% | ACHN renal 81.5% | CAKI-1 renal 72.7% | A498 renal 112% | CCRF-CEM leukemia 87.4% | MOLT-4 leukemia 42.5% | SR leukemia 47.2% | RPMI-8226 leukemia 52% | OVCAR-8 ovarian 98.1% | OVCAR-5 ovarian 102% | OVCAR-4 ovarian 75.4% | SK-OV-3 ovarian 102% | IGROV1 ovarian 82.2% | OVCAR-3 ovarian 96.8% | HS 578T breast 72.8% | NCI/ADR-RES ovarian 83.4%

Cn1cc(-c2cc(N)n3nc(-c4cn(C)c5ccccc45)cc3n2)c2cc(Br)ccc21
active: SK-MEL-2 melanoma -84.5% | EKVX NSCLC -22.1% | SN12C renal -43.9% | UO-31 renal -84.2% | TK-10 renal -27.8% | ACHN renal -31.7% | CAKI-1 renal -75.3% | A498 renal -26.3% | CCRF-CEM leukemia -4.52% | MOLT-4 leukemia -0.0957% | SR leukemia 7.44% | RPMI-8226 leukemia 0.257% | OVCAR-8 ovarian -91.9% | OVCAR-5 ovarian 5.47% | OVCAR-4 ovarian -25.6% | IGROV1 ovarian -3.64% | OVCAR-3 ovarian -46.3% | HS 578T breast -7.42% | NCI/ADR-RES ovarian -13.9%
inactive: SK-OV-3 ovarian 38.9%

COc1cc2nc(SCc3ccccc3)n(-c3ccc(Cl)cc3)c(=O)c2cc1OC
inactive: SK-MEL-2 melanoma 28.3% | CCRF-CEM leukemia 18.5% | MOLT-4 leukemia 43.1% | RPMI-8226 leukemia 34% | OVCAR-5 ovarian 34.3%
active: EKVX NSCLC -13.1% | SN12C renal -11.3% | UO-31 renal -38.8% | TK-10 renal -38.8% | ACHN renal -66.4% | CAKI-1 renal -75.5% | A498 renal 7.03% | SR leukemia 5.33% | OVCAR-8 ovarian -19.9% | OVCAR-4 ovarian -55.6% | SK-OV-3 ovarian -19.1% | IGROV1 ovarian 4.02% | OVCAR-3 ovarian -42.6% | HS 578T breast -9.89% | NCI/ADR-RES ovarian -30.4%

Nc1nnc(-c2c[nH]c3ccc(Br)cc23)c(-c2c[nH]c3ncc(Br)cc23)n1
inactive: EKVX NSCLC 46.6% | SN12C renal 46.5% | UO-31 renal 42.1% | TK-10 renal 33.1% | ACHN renal 29.6% | CAKI-1 renal 21% | A498 renal 17.6% | CCRF-CEM leukemia 13.4% | SR leukemia 23.6% | RPMI-8226 leukemia 19.6% | OVCAR-8 ovarian 34.3% | OVCAR-5 ovarian 59% | OVCAR-4 ovarian 33.6% | SK-OV-3 ovarian 37.6% | IGROV1 ovarian 22% | OVCAR-3 ovarian 62.4% | HS 578T breast 48.8% | NCI/ADR-RES ovarian 78.6%
active: SK-MEL-2 melanoma -33.2% | MOLT-4 leukemia 2.51%

CCOP(=O)(OCCCl)c1nc(-c2ccc(C)cc2)oc1NCc1ccccc1 (stereo not given)
inactive: SK-MEL-2 melanoma 87% | EKVX NSCLC 67.2% | SN12C renal 70.4% | UO-31 renal 52.5% | TK-10 renal 100% | ACHN renal 80% | CAKI-1 renal 49.5% | A498 renal 99.3% | CCRF-CEM leukemia 72.4% | MOLT-4 leukemia 43.6% | SR leukemia 66.8% | RPMI-8226 leukemia 43.2% | OVCAR-8 ovarian 78.7% | OVCAR-5 ovarian 98.4% | OVCAR-4 ovarian 68.3% | SK-OV-3 ovarian 91% | IGROV1 ovarian 62.4% | OVCAR-3 ovarian 75% | HS 578T breast 74.6% | NCI/ADR-RES ovarian 63.8%

Cc1ccc(/C=C/c2n(Cc3ccc4ccccc4c3)c3ccccc3[n+]2Cc2ccc3ccccc3c2)cc1
active: SK-MEL-2 melanoma -97.7% | EKVX NSCLC -95.7% | SN12C renal -56.1% | UO-31 renal -96% | TK-10 renal -80% | ACHN renal -96.1% | CAKI-1 renal -94.6% | A498 renal -82.5% | CCRF-CEM leukemia -66.1% | MOLT-4 leukemia -25.9% | SR leukemia -34.2% | RPMI-8226 leukemia -71% | OVCAR-8 ovarian -59.8% | OVCAR-5 ovarian -94% | OVCAR-4 ovarian -70.5% | SK-OV-3 ovarian -87.1% | IGROV1 ovarian -76% | OVCAR-3 ovarian -83.3% | HS 578T breast -46.2% | NCI/ADR-RES ovarian -48.1%

— PubChem BioAssay (NCI)
